Results as given in article PMC7862700, “An all-to-all approach to the identification of sequence-specific readers for epigenetic DNA modifications on cytosine”.

Assays:
Test in all cases: DAPPL (digital affinity profiling via proximity ligation, sequencing); 10 mM Tris-HCl pH 7.5, 50 mM NaCl, 1 mM DTT, 4% glycerol, room temperature, 30 min; GST-TFs on glutathione beads, 16-mer random dsDNA library, 0.1% formaldehyde crosslink after washing; high values mean tight binding
[1] = molecular target: T1, ELK1 (Homo sapiens, UniProt P19419 1-428); conditions: protein: recombinant; tags: N-terminal GST; dsDNA, one strand shown
T1 sequence: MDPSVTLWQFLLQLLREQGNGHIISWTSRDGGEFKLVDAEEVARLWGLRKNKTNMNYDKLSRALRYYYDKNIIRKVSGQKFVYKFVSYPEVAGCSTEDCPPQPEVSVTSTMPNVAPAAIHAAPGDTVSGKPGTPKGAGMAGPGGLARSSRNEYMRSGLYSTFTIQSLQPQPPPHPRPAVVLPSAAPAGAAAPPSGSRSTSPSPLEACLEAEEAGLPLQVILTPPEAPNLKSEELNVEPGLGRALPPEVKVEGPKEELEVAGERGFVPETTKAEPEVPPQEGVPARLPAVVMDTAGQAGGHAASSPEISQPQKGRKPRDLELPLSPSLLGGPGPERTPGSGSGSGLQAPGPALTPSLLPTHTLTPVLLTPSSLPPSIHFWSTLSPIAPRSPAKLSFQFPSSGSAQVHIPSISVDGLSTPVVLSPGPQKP
Outline: (§1)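 Yeast served to express human transcription factors as GST fusions, which were then captured on glutathione beads and labelled with DNA barcodes. Pooled with a tag-only sample, they were incubated with 200 nmole of a 16-mer random double-stranded DNA library for 30 min at room temperature in Tris/NaCl/DTT/glycerol buffer, washed, crosslinked with 0.1% formaldehyde, ligated by proximity, amplified by PCR and sequenced. Dividing each hexamer's read frequency for a factor by its frequency for the tag-only sample gives the binding signal.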

[2] = molecular target: T2, GABPA (Homo sapiens, UniProt Q06546 1-454); conditions: protein: recombinant; tags: N-terminal GST; dsDNA, one strand shown
T2 sequence: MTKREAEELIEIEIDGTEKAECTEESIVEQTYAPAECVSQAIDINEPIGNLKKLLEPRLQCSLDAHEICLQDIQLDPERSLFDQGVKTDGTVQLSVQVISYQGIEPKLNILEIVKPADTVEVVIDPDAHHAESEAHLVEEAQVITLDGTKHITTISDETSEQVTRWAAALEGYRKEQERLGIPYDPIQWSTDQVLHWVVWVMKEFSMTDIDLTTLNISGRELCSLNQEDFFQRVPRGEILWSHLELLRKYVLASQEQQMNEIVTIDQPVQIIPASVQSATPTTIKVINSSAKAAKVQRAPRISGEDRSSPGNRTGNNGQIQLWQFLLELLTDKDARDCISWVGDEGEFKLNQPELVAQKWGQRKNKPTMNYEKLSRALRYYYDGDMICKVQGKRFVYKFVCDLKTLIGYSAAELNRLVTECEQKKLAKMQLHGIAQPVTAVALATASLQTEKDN
Outline: as §1

[3] = molecular target: ELF1 (Homo sapiens, UniProt P32519 1-619); conditions: protein: recombinant; tags: N-terminal GST; dsDNA, one strand shown
Sequence of ELF1 (P32519 whole entry): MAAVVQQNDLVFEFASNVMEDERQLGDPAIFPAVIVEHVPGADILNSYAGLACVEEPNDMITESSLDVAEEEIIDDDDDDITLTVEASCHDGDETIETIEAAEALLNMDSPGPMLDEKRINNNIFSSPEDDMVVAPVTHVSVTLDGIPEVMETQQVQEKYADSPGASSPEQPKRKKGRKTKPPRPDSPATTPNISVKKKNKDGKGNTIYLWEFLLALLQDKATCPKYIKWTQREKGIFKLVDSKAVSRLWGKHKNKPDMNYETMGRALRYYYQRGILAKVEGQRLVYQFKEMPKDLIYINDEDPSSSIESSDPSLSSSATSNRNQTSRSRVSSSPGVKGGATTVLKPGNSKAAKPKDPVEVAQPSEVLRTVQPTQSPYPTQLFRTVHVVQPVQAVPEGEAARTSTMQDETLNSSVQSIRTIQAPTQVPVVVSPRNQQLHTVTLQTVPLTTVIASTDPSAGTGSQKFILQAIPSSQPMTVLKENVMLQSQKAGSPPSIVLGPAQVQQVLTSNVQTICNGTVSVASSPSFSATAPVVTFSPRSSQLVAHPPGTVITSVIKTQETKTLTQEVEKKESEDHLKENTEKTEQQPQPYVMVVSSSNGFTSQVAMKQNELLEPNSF
Outline: as §1

[4] = molecular target: T3, EHF (Homo sapiens, UniProt Q9NZC4 1-300); conditions: protein: recombinant; tags: N-terminal GST; dsDNA, one strand shown
T3 sequence: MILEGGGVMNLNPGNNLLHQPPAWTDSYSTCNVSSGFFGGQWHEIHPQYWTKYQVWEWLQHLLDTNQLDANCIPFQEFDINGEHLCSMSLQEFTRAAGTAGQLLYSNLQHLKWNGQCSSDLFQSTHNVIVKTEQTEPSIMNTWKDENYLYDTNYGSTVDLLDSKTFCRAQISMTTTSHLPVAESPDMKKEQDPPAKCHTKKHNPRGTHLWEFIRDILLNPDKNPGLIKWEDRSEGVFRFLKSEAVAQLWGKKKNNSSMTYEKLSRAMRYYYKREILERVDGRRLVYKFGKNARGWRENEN
Outline: as §1

[5] = molecular target: SPI1 (Homo sapiens, UniProt P17947 1-270); conditions: protein: recombinant; tags: N-terminal GST; dsDNA, one strand shown
Outline: as §1

[6] = molecular target: SPIB (Homo sapiens, UniProt Q01892 1-262); conditions: protein: recombinant; tags: N-terminal GST; dsDNA, one strand shown
Sequence of SPIB (Q01892 whole entry): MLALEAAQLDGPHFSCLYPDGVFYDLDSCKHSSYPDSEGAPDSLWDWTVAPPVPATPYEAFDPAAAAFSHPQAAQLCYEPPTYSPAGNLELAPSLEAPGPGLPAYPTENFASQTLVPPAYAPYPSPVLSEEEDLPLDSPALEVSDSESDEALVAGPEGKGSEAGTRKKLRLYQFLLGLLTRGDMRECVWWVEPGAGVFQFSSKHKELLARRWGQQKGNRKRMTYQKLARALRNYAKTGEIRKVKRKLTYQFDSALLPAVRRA
Outline: as §1

[7] = molecular target: T4, ELK3 (Homo sapiens, UniProt P41970 1-407); conditions: protein: recombinant; tags: N-terminal GST; dsDNA, one strand shown
T4 sequence: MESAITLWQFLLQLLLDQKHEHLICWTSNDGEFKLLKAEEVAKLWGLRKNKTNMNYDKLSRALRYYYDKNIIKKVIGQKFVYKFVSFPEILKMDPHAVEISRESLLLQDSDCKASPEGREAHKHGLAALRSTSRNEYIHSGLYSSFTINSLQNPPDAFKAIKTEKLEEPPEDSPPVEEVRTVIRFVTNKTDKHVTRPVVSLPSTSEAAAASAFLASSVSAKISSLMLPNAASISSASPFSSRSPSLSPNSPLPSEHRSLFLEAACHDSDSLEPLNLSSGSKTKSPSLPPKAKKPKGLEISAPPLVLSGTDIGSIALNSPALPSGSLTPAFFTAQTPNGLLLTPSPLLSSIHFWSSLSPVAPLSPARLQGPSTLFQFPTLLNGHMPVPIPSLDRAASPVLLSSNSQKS
Outline: as §1

[8] = molecular target: HSF1 (Homo sapiens, UniProt Q00613 1-529); conditions: protein: recombinant; tags: N-terminal GST; chain copies: 3; dsDNA, one strand shown
Sequence of HSF1 (Q00613 whole entry): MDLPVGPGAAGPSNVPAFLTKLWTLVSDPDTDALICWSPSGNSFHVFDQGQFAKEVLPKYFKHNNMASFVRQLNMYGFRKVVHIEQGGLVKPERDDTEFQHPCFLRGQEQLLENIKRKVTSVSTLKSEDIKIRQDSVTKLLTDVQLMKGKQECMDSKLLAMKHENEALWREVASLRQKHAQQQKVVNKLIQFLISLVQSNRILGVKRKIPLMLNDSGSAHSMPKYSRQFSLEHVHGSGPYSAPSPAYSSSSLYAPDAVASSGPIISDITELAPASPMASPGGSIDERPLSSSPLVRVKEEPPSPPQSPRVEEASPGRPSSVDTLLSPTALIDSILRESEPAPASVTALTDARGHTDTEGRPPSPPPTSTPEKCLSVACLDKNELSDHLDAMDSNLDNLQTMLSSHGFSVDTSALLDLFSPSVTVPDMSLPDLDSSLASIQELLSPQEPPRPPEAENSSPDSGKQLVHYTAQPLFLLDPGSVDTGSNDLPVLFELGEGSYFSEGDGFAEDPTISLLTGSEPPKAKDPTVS
Outline: as §1

[9] = molecular target: T5, SPIC (Homo sapiens, UniProt Q8N5J4 1-248); conditions: protein: recombinant; tags: N-terminal GST; dsDNA, one strand shown
T5 sequence: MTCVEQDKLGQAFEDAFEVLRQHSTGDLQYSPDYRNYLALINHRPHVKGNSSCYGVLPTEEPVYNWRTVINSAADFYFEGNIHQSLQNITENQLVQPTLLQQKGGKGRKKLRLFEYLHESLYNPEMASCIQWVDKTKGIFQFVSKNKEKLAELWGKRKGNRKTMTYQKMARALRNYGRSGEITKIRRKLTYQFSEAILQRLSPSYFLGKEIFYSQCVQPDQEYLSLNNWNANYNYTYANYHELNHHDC
Outline: as §1

[10] = molecular target: ELF4 (Homo sapiens, UniProt Q99607 1-663); conditions: protein: recombinant; tags: N-terminal GST; dsDNA, one strand shown
Sequence of ELF4 (Q99607 whole entry): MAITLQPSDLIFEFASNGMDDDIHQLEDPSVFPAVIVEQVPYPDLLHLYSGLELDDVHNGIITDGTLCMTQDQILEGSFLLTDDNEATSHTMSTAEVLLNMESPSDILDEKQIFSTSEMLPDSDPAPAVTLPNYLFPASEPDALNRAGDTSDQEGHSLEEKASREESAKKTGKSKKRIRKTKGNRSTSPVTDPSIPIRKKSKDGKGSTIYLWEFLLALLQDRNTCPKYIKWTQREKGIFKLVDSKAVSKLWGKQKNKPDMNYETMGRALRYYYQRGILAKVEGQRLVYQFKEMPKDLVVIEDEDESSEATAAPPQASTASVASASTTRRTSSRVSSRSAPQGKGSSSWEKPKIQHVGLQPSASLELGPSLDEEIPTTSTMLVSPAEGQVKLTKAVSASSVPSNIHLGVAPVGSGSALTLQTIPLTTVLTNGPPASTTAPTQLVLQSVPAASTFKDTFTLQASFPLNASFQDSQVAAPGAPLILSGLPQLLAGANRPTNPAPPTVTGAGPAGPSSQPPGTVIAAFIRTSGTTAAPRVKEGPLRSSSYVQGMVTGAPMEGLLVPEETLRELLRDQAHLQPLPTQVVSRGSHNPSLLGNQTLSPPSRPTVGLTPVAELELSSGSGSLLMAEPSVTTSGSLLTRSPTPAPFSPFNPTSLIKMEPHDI
Outline: as §1

[11] = molecular target: T6, ELK4 (Homo sapiens, UniProt P28324-2 1-405); conditions: protein: recombinant; tags: N-terminal GST; dsDNA, one strand shown
T6 sequence: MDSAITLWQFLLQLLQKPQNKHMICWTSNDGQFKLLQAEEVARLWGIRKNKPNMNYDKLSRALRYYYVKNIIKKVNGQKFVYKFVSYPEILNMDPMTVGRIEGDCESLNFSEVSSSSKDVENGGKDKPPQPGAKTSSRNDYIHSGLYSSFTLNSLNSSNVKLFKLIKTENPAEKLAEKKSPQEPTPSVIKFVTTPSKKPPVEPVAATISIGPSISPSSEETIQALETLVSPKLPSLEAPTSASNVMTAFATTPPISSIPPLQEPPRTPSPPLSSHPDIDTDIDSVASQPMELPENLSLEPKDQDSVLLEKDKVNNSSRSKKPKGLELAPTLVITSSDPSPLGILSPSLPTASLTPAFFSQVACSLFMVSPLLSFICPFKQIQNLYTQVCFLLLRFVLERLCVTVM
Outline: as §1

[12] = molecular target: T7, ETV2 (Homo sapiens, UniProt O00321 1-342); conditions: protein: recombinant; tags: N-terminal GST; dsDNA, one strand shown
T7 sequence: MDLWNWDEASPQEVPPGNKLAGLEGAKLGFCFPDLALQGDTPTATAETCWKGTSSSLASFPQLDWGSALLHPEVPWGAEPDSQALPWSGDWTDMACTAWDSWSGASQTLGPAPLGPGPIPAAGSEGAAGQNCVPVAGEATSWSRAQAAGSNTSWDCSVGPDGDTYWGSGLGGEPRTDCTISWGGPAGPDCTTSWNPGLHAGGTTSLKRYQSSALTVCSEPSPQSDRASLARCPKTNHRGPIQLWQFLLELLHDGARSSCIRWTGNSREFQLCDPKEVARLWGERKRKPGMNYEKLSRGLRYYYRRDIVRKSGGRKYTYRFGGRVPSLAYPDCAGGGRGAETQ
Outline: as §1

[13] = molecular target: CRX (Homo sapiens, UniProt O43186 1-299); conditions: protein: recombinant; tags: N-terminal GST; dsDNA, one strand shown
Sequence of CRX (O43186 whole entry): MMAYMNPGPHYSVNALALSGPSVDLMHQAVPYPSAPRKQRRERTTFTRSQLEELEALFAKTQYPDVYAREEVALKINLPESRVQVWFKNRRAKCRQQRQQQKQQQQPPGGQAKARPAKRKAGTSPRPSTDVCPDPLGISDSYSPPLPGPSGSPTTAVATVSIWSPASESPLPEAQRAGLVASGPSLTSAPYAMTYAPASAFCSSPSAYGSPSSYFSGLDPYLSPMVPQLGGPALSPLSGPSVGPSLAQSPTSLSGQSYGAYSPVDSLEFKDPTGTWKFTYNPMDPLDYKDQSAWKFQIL
Outline: as §1

[14] = molecular target: ETV1 (Homo sapiens, UniProt P50549 1-477); conditions: protein: recombinant; tags: N-terminal GST; dsDNA, one strand shown
Sequence of ETV1 (P50549 whole entry): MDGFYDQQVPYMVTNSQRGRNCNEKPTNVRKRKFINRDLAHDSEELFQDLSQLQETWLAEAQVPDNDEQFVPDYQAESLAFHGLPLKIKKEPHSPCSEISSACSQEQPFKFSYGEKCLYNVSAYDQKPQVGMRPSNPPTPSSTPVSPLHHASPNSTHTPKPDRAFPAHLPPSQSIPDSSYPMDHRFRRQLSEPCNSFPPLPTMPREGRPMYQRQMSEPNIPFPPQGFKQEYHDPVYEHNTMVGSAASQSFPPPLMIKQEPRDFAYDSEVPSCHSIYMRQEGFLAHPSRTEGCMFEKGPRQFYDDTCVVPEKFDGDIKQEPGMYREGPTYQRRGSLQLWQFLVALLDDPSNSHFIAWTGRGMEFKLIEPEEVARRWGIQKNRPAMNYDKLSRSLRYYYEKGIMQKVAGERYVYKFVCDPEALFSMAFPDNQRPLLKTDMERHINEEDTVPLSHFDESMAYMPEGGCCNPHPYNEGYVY
Outline: as §1

[15] = molecular target: T8, ETV3L (Homo sapiens, UniProt Q6ZN32 1-361); conditions: protein: recombinant; tags: N-terminal GST; dsDNA, one strand shown
T8 sequence: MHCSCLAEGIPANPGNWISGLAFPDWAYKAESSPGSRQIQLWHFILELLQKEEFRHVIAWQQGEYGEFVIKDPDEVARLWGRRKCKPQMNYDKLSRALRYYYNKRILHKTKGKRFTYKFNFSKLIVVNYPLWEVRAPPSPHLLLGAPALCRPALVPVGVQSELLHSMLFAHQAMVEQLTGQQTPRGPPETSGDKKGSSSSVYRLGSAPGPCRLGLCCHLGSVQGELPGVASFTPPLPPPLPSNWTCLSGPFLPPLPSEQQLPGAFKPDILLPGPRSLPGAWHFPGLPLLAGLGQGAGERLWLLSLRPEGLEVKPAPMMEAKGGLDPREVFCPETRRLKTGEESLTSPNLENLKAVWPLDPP
Outline: as §1

[16] = molecular target: T9, ETS2 (Homo sapiens, UniProt P15036 1-469); conditions: protein: recombinant; tags: N-terminal GST; dsDNA, one strand shown
T9 sequence: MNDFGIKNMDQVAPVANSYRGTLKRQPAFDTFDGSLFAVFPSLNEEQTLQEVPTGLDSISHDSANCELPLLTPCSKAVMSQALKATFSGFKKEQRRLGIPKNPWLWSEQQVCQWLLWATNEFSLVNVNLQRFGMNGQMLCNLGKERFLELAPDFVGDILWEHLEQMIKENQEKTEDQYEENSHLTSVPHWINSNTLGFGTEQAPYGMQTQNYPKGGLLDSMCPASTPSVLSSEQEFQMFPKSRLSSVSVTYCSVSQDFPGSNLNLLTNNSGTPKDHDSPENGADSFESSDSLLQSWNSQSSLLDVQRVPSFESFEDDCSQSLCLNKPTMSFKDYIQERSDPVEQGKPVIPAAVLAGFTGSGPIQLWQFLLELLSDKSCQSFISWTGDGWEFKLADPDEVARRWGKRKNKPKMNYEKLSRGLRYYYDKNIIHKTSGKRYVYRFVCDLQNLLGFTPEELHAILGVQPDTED
Outline: as §1

[17] = molecular target: T10, ETV7 (Homo sapiens, UniProt Q9Y603 1-341); conditions: protein: recombinant; tags: N-terminal GST; dsDNA, one strand shown
T10 sequence: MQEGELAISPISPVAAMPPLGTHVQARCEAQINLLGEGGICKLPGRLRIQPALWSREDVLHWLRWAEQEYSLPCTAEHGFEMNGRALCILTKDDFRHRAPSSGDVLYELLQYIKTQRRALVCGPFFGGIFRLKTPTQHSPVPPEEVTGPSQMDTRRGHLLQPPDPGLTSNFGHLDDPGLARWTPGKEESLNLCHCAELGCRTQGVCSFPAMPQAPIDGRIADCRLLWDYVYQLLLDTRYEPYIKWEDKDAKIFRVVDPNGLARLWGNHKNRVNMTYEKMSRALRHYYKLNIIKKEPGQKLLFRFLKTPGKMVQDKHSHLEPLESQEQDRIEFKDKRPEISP
Outline: as §1

[18] = molecular target: T11, ELF5 (Homo sapiens, UniProt Q9UKW6-2 1-255); conditions: protein: recombinant; tags: N-terminal GST; dsDNA, one strand shown
T11 sequence: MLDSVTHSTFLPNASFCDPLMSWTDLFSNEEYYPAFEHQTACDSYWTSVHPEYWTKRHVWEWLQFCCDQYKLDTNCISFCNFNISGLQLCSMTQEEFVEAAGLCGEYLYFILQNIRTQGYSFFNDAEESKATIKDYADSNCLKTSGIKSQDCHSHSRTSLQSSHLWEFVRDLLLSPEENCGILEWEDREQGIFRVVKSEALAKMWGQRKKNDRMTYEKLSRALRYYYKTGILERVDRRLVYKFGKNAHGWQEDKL
Outline: as §1

[19] = molecular target: T12, ETV3 (Homo sapiens, UniProt P41162-2 1-143); conditions: protein: recombinant; tags: N-terminal GST; dsDNA, one strand shown
T12 sequence: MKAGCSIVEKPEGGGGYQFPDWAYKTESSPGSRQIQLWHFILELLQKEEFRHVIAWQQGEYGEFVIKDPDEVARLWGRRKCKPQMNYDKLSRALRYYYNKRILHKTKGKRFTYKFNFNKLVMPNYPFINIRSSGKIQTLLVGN
Outline: as §1

For TGATAA, the binding signal [1] was 1.04 fold enrichment (6-mer frequency, TF over GST control), the binding signal [2] was 1.03 fold enrichment (6-mer frequency, TF over GST control) and the binding signal [3] was 1 fold enrichment (6-mer frequency, TF over GST control). For the same sequence, the binding signal [4] was 1.07 fold enrichment (6-mer frequency, TF over GST control), the binding signal [5] was 1.05 fold enrichment (6-mer frequency, TF over GST control) and the binding signal [6] was 1.05 fold enrichment (6-mer frequency, TF over GST control). For the same sequence, the binding signal [7] was 1.09 fold enrichment (6-mer frequency, TF over GST control), the binding signal [8] was 1.2 fold enrichment (6-mer frequency, TF over GST control) and the binding signal [9] was 1.04 fold enrichment (6-mer frequency, TF over GST control). For the same sequence, the binding signal [10] was 1.07 fold enrichment (6-mer frequency, TF over GST control), the binding signal [11] was 1.06 fold enrichment (6-mer frequency, TF over GST control) and the binding signal [12] was 1.02 fold enrichment (6-mer frequency, TF over GST control). The binding signal [13] was 1.52 fold enrichment (6-mer frequency, TF over GST control), the binding signal [14] was 1.07 fold enrichment (6-mer frequency, TF over GST control) and the binding signal [15] was 1.06 fold enrichment (6-mer frequency, TF over GST control). For the same sequence, the binding signal [16] was 1.01 fold enrichment (6-mer frequency, TF over GST control), the binding signal [17] was 1.08 fold enrichment (6-mer frequency, TF over GST control) and the binding signal [18] was 1.02 fold enrichment (6-mer frequency, TF over GST control). For the same sequence, the binding signal [19] was 1.05 fold enrichment (6-mer frequency, TF over GST control).
